Reference: PubChem BioAssay (NCATS)
Results filed as inconclusive are left out. Unmarked numbers belong to inactive results. Activity calls are given as the source filed them. Calls come from the whole dose curve; as a rule, active = well fitted inhibition curve with a large enough effect; inconclusive = small, poorly fitted or top-dose-only effect; inactive = no such curve, though single readings can be large or run the other way.

Molecular target: Cytochrome P450 3A7 (Homo sapiens) (UniProt P24462)
Test: Cytochrome P450 family 3 subfamily A member 7 (CYP3A7) small molecule antagonists: luciferase biochemical qHTS assay (AID 1963596); note: nearly all actives have a fitted effect of over 40% in size
Conditions: P450-Glo CYP3A7 enzyme luminescence, 1 h; series mostly up to 57.4 µM; activity change, negative = inhibition: at the top concentration
How it was run: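 Luminescence read-out (relative luminescence units) after 20 min with detection reagent, which stops the reaction. Enzyme, proluciferin substrate and compound preincubated 10 min, RT; NADPH regeneration system then started 1 h reaction. Ketoconazole as positive control.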
% is set by controls: 0 for no effect and ±100 for the full control effect; potency is the fitted concentration of half-maximal effect.

Sequence of Cytochrome P450 3A7 (Homo sapiens) (P24462 whole entry, looked up): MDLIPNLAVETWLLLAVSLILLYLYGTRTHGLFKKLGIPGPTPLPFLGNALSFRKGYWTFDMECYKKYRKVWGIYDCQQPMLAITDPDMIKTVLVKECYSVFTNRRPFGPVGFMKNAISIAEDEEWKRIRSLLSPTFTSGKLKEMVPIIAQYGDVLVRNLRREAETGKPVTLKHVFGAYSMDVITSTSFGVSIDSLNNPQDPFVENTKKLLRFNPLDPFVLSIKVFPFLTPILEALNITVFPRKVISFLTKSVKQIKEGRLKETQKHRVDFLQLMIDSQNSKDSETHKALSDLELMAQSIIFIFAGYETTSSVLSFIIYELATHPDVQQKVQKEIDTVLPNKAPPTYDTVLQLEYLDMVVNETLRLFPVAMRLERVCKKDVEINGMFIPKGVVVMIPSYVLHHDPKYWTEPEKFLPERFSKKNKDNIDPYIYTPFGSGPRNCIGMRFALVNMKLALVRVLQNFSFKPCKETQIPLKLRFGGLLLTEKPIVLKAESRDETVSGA

| Structure (SMILES) | activity change, negative = inhibition | Potency |
| --- | --- | --- |
| CC1(C)CC1C(=O)NC(=CCCCCSCC(N)C(=O)O)C(=O)O (stereo not given) | -6.35% | – |
| CCCN(CCc1cccs1)[C@H]1CCc2c(O)cccc2C1 | 0% | – |
| C[N+]1(CCCCC[N+]2(C)CCCC2)CCCC1 | -7.69% | – |
| COc1ccc(C(=O)NC(c2ccc(Cl)cc2)c2cc(Cl)c3cccnc3c2O)cc1 (stereo not given) | 1.02% | – |
| CC1(C#N)CCN(c2c(C(=O)N3CCN(S(C)(=O)=O)CC3)cnc3cc(F)c(F)cc23)CC1 | – | 14.1 µM (active) |
| NCc1c[nH]c(=S)n1C1CCc2c(F)cc(F)cc2C1 (stereo not given) | – | 15.1 µM (active) |
| CCC(=O)O | 3.13% | – |
| COc1ccccc1NC(=O)Cc1c(C(=O)O)[nH]c2ccc(Cl)cc12 | 16.2% | – |
| COc1ccc2cc(Br)ccc2c1 | 0% | – |
| CCN(CCCO)CCCOc1ccc2c(Nc3cc(CC(=O)Nc4cccc(F)c4)[nH]n3)ncnc2c1 | – | 14.1 µM (active) |
| CC(C)(C)CCN1C[C@@H]2C(CNC(=O)c3cc(Cl)cc(Cl)c3)[C@@H]2C1 (stereo not given in full) | -24.7% | – |
| C[S+](=O)([O-])Nc1ccc(-c2ccc3nc(-c4cccc(OC(F)(F)F)c4)[nH]c3c2)cc1 | 1.4% | – |
| O=C(O)CCC(=O)C(=O)O | -1.01% | – |
| Cc1cc(NC(=O)Nc2ccc(F)c(F)c2)n(-c2ccccc2)n1 | -28.5% | – |
| Nc1nc(=O)n([C@@H]2CS[C@H](CO)O2)cc1F | 3.71% | – |
| CN1c2c(nc(N)[nH]c2=O)NCC1CNc1ccc(C(=O)NC(CCC(=O)O)C(=O)O)cc1 (stereo not given) | 1.07% | – |
| CC(C)[C@@H]1C(=O)N(S(C)(=O)=O)[C@@H]2CCN(C(=O)/C=C/CN3CCCCC3)[C@H]21 | -27.6% | – |
| Cn1c2ccc(NC(=O)c3ccccc3)cc2c(=O)n2nc(C(=O)O)cc12 | -15.1% | – |
| CCOC(=O)c1csc(-n2nc(-c3ccc(F)c(F)c3)c(Cc3ccc(S(N)(=O)=O)cc3)c2N)n1 | 1.34% | – |
| Fc1ccc(CN2CCC(Nc3ccc(C(F)(F)F)nn3)CC2)cc1F | -15.1% | – |

| Structure (SMILES) | activity change, negative = inhibition | Potency |
| --- | --- | --- |
| Cc1cc(C)cc(NC(=O)CSc2c(C(C)C)cnc3c2c(=O)n(C)c(=O)n3C)c1 | 0% | – |
| CCC(Cc1c(I)cc(I)c(O)c1I)C(=O)O (stereo not given) | – | 16.9 µM (active) |
| CCC(O)c1ccccc1 (stereo not given) | -7.32% | – |
| CCOC(=O)c1ccc(NC(=O)c2cc(=O)c3ccc(C)c(C)c3o2)cc1 | -22.1% | – |
| CCOc1ccc(NC(=O)Cn2cc(C(=O)c3cccs3)c3ccccc32)cc1 | 8.01% | – |
| COc1ccc(CNC(=O)c2nc(SCc3ccccc3F)ncc2Cl)cc1 | 0% | – |
| CO/N=C(\C(=O)N[C@@H]1C(=O)N2C(C(=O)O)=C(COC(C)=O)CS[C@H]12)c1csc(N)n1 | 0% | – |
| CCOc1ccc(CNC(=O)Cn2c(=O)c3cccn3c3ccc(F)cc32)cc1 | – | 0.425 µM (active) |
| O=C(Nc1ccc(Cl)c(Cl)c1)C1CC1 | 42.6% | – |
| C=CS(=O)(=O)O | 0.832% | – |
| Cc1cccc(C#Cc2cc(F)cc(C#N)c2)n1 | 2.87% | – |
| Nc1nc(N)c2nc(CNc3ccc(C(=O)N[C@@H](CCC(=O)O)C(=O)O)cc3)cnc2n1 | 0% | – |
| N[C@H](CO)C(=O)O | 0% | – |
| C[C@@H](C(=O)O)c1ccc(-c2ccccc2)c(F)c1 | 5.93% | – |
| CCCCCCOC(=O)c1cccnc1 | -19% | – |
| COc1ccc([C@@H]2N[C@H](C(=O)O)Cc3c2[nH]c2ccccc32)cc1CN1CCN(c2ccccc2F)CC1 | -22.8% | – |
| C=CCCCCCCCCC(=O)OC | -0.826% | – |
| O=C(Nc1cccc(C2=NCCN2)c1)Nc1cccc(C2=NCCN2)c1 | 16.9% [at 23.9 µM] | – |
| Cn1c(=O)cc(N2CCCC(N)C2)n(Cc2cc(F)ccc2C#N)c1=O (stereo not given) | -28.3% | – |
| N[C@@H]1CCCCN(c2c(F)cc3c(=O)c(C(=O)O)cn(C4CC4)c3c2Cl)C1 | 0.739% | – |
